Over roughly 33,000 sequences, “E-score (-0.5 to 0.5)” has its median near -0.035; the highest 2% begin near 0.34. The sample as a whole holds a higher share of the highest values than the screen did.
Each sequence was assayed against T1, Mot3 (UniProt P54785) (assay: PBM E-score (8-mer binding enrichment) (E-score (-0.5 to 0.5)); higher = stronger / more preferred TF binding). Conditions: protein concentration: 200 nM; construct: GST-full length.
T1 sequence: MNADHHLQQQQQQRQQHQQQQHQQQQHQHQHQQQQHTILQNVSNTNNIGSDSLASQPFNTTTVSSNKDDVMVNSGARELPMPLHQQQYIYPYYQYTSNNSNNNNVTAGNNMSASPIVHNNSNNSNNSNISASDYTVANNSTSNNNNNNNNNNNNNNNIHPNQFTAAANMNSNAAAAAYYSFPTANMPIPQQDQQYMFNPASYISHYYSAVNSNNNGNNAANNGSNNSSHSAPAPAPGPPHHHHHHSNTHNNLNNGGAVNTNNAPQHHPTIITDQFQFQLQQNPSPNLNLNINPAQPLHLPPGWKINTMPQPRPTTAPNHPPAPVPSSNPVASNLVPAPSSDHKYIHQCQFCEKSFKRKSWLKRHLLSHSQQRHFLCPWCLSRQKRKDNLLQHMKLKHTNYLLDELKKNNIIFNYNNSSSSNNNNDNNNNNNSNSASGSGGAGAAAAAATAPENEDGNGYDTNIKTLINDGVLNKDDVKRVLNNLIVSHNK
Experimental: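 Universal 'all 10-mer' protein binding microarrays (Agilent AMADID 015681) probed with GST-tagged S. cerevisiae TFs (full-length or DBD) made by in vitro transcription/translation (PURExpress), about 100-200 nM. Bound TF was detected with fluorescent anti-GST. Each ungapped 8-mer (which stands for itself and its reverse complement) is scored by the PBM enrichment score (E-score), a modified Wilcoxon-Mann-Whitney statistic from -0.5 to +0.5, computed with the Universal PBM Analysis Suite. Scale: above 0.35 generally sequence-specific binding.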

Sequence	PBM E-score
ACGCTTCT	-0.0128
ACGTACCG	0.00315
GCTCCCCC	-0.288
AGAAGGTC	-0.0584
TACGAACA	0.18
ACACGCTC	0.305
CTGTTAAA	0.238
CGATTAAG	0.108
AAGGGAAA	0.0842
CCTCTTAC	-0.0603
AATAGGCT	0.161
GCGGGTCA	0.0734
AAGCAATC	-0.0271
TCGTGTAA	0.411
ATTTAGGC	0.339
CATGTATA	0.376
CGTATTTC	0.215
GTTCGCCA	-0.103
GTGAGGCA	0.353
CGGTACCC	-0.277
ATGACACG	0.384
GCAATGGA	-0.00402
ATTACTCA	0.165
AAGTTCCT	0.341
CACATGTG	0.194

Sequence	PBM E-score
CACAGGTG	0.0773
CTCTGTAC	0.0774
GATGTCGA	0.215
AACGACCG	-0.163
CAATGTAA	0.34
ACGTGTAC	0.343
AAGGAAAG	0.441
CTTCCTAA	0.0478
ATGCCCCC	-0.266
CGAAGGAA	0.39
ATGTACAT	0.378
AAAAGATG	0.11
CTATTACC	0.142
ACACAGGA	0.295
GGGCCCAC	-0.255
ATTACCTA	0.332
CGCTAACG	-0.0607
ACGCCAAG	-0.0211
ACGTCGCC	-0.00307
ATTAGAAC	0.0827
AGCGTTTC	0.127
GGGCATAC	-0.186
AAATGGGG	-0.133
AGGCAAAT	0.479
CTTATGTA	0.342

Sequence	PBM E-score
CGGCATTC	-0.249
CCAACACG	0.299
ACATTACG	0.271
GAGGCAGA	-0.164
AAACCCCT	0.0363
ATGAACTG	0.0964
AGGTAAAC	0.302
AAACTTCG	0.0118
GACCTCAC	-0.243
CAGAAAAA	0.0512
CTTCTAAC	-0.0665
AGCCTCCA	-0.369
AAAGGTAA	0.324
CAACAGGC	0.377
GTACCCAC	0.0626
AGAGGCCA	-0.274
CCTCTTGC	0.0662
CGACAGAA	-0.216
CAGGTCGA	0.148
CATCTGGC	-0.139
AATGTTAA	0.279
CGAAGGAG	-0.225
AGTTTTCG	0.0727
AGCACGCG	0.17
AAGGCATC	0.381

Sequence	PBM E-score
CCTTAAGG	0.345
AAGCATCC	-0.202
ACCTTAAA	-0.092
CGCACATA	-0.146
GGCGTGAA	-0.0959
AATGCCTC	-0.0227
CGACTTGC	-0.263
AAAGTCGG	-0.0308
GACATAGA	0.0532
AGCATGTA	0.354
CGGTACAC	0.00913
CCCTGCGA	-0.212
GGCCTGCA	-0.0526
AACACGTT	0.365
AGAGAATC	-0.0691
GGTAGGCA	0.473
CGTGTTAC	0.308
ACGATCCA	-0.0439
GTTCCTTA	0.428
CAAGGAAG	-0.00272
AGACTTTC	-0.187
TGCTAAAA	0.0711
CTTAGCCC	-0.079
ATTGCCTA	0.482
AGGAACGG	0.463

Sequence	PBM E-score
AACTTGCC	0.204
ATGGGCAC	0.333
GGCTCTGA	0.00444
CTTTTACA	0.345
GGTGGTGA	-0.179
ACTAGGCG	0.168
AATACGCG	0.354
TGCGTAAA	0.342
CATCAACG	0.00915
AAGCAATG	-0.0928
AAGGCTCG	0.235
CGCCACCC	-0.0907
CTGCAGCA	-0.0262
GGTAATAA	0.163
ATATACAC	0.358
ATGTGCTG	0.147
CAAACGCC	-0.143
CATAGTGC	0.117
ACGCCTAC	0.0133
CTACACAG	0.348
ATACATAC	0.28
GTCCAACA	0.153
CAGAAATG	0.00635
GTCAGGAA	0.277
CCAGGCGC	-0.00734

Sequence	PBM E-score
CTCGAGAG	-0.177
AACAGGCT	0.305
CGCTCAAG	-0.0197
GACACGTA	0.26
TGTCAAAA	0.241
CCTGTAAC	0.295
AGGAAAGC	0.405
GCAGGTCC	-0.168
AAAGGCGC	0.371
GCGACGAA	-0.154
GATGAAGA	-0.135
GGATGCGA	-0.246
TTGTTAAA	0.256
CCGTAATA	0.121
GGAGGAAA	0.0847
ACCCCCTA	-0.298
CCCAGGCA	0.461
CGTCGCAA	-0.149
CGTAGGAC	-0.166
ACCCGCAA	-0.0644
AGTGTTGA	0.073
ACCATTAA	0.0184
GTTACAAA	0.223
ACCACGGC	-0.108
ACGCCCTG	-0.0695

Sequence	PBM E-score
AGGTTCAT	-0.0206
CGCACCTC	-0.0771
TAAGGCGA	-0.0665
ATGAACGC	0.145
GATGTTTA	0.125
ATGAGGCC	-0.174
AGTATCGA	0.122
GAGGCACA	0.47
AGCCTCAA	-0.265
AATAGGTG	0.0976
GACATGTA	0.355
ATCGGGGA	0.0758
ACTGAGAG	-0.0806
CCTACCTA	0.156
AAGGAACT	0.416
GGCGTAAA	0.146
ACACGGGA	0.29
CCCCACAA	-0.0534
TGCCTACA	0.487
GACCTCGA	-0.139
ACGGTGCG	0.0148
GGAGAAAA	-0.133
ATGCACAT	0.207
AAACATGC	0.288
CACCAGAG	-0.0278

Sequence	PBM E-score
AGGTGTGC	0.0416
ATAGCGCC	0.228
GAAGCTTC	-0.191
ACGCTTCC	-0.0948
ATGTAAGG	0.298
AGCACCGA	-0.168
CCAGCTTC	-0.187
GACTTCCA	-0.126
CGCCACTA	-0.196
GTTACCTA	0.369
AAGCCACT	-0.172
CGCACTCC	-0.223
CTGCAACA	0.0762
CGACACGC	0.157
CGAAGGCA	0.476
CGATAGCA	-0.159
CTGTGTAC	0.294
CACACAAA	0.151
AGTTTTCA	-0.204
CGGGAAAC	-0.0422
CAACTGAA	0.0709
GGGGGGAC	-0.254
AAATGCCT	0.377
CGCACCGA	-0.27
GTGGCGCA	-0.0264

Sequence	PBM E-score
CAAATCAG	-0.048
AAGGTAGT	-0.0675
CACTGGTA	-0.00383
GTCTACAC	0.275
AAGTTCCC	-0.309
CGCGTGCA	0.0183
CCTTCAAA	0.115
CAGAAAAC	0.152
CAGGAAAG	0.432
ACGTGTAG	0.389
ACACGCTG	0.256
TGCCTGAA	0.48
CGCACTGC	-0.0709
ATTTGTAA	0.244
GGCAGGTA	0.277
GTCGAGCA	-0.114
ATCATCTG	-0.0881
AGCTCAGC	-0.206
AACATGAC	0.359
TGTTAAAA	0.343
AGGGTCAA	-0.0327
CGACTCTC	-0.347
CTCCAAAA	-0.179
CTTTGAAC	-0.158
AAGTGCTC	-0.203

Sequence	PBM E-score
CTAAGGTA	0.226
GAGGTAAC	-0.0204
ACGTTCCA	0.0401
GAGATTGA	-0.0729
AGTGATAG	0.0766
AATAAGTA	0.124
GCGAGGCA	0.148
TGCTTCAA	0.0489
ACTTTCCC	0.0581
GCCGTGCA	-0.0598
ATATTACA	0.332
AAGGCTAT	-0.0295
AAAACTCA	0.0802
AGGACACT	-0.159
TATGTACA	0.353
TCTATAGA	-0.152
AACCCACA	0.0686
CTCTAGCA	-0.0349
CCATGTAA	0.411
CTGCCTAA	0.258
AATTACAG	0.27
AGGAGGGG	-0.156
CACAACAC	0.302
GCAGGCGC	0.361
CCTATGTC	0.172

Sequence	PBM E-score
AGGAGGCA	0.382
ATGGAACA	-0.111
ACGAACAG	-0.0228
GCGGCACC	-0.159
GGAGATAC	-0.137
GCAAGGAA	0.211
AGTAGGCC	-0.1
ATAACAGG	0.229
GTGCGTAA	0.356
GTGTAAAA	0.377
GAGGCAAA	0.328
CTGAGGTC	-0.255
AATACATT	0.235
ATAGGTGG	0.0389
GCCTTTAA	0.322
AGAAGGCT	-0.0686
GCGGTTCC	0.0435
CACAGGCA	0.482
GGTAGGAA	0.313
TGTGTAAA	0.416
GGCGTGAC	0.017
CGGCACTC	-0.251
CAATTACG	0.26
CCTTGTAG	0.311
CTAGACTA	-0.24

Sequence	PBM E-score
GAAGGAAC	0.468
AGGAACCT	0.458
CAAAGCAG	0.05
AAGCAAGC	-0.162
CCATACTC	-0.245
ACGTCCAG	-0.0677
ACAGGCAA	0.489
CCGTGTAA	0.403
GCTGCCTA	0.282
ACAGCTGT	-0.0347
TAGTGACA	0.124
ACTTTGCT	-0.0166
ACATGCCT	0.366
ATAGTGCA	0.134
ACATGACA	0.343
AGCCTGCA	0.344
AGAGCCTC	-0.422
TACCTGCA	0.403
AATGTAGG	0.191
CGAAGGAC	-0.03
CAGGCTCC	0.28
CTAGCAGC	-0.257
GCCTCGCC	-0.17
CGCCTGAA	0.297
ACGCACCT	0.129

Sequence	PBM E-score
ACGAAAAT	0.163
TGGCAAAA	0.0985
ACAAGGCG	0.109
TGTCGACA	0.111
AAGTAGGA	0.2
CGCGCCAA	-0.0132
ACAGGAAA	0.453
ACGTGTAT	0.356
CTACTGTC	-0.103
GTCTCATA	-0.0702
AGGTACAT	0.367
CTGAATGA	0.00529
AATTTCCG	-0.0949
ATTGTGTA	0.346
TAAAAGGA	0.189
CCTGACCG	-0.159
ACCCCTTC	0.129
TAGTTCCA	0.00515
ACGTCTCT	0.0141
CAAGGATG	0.121
GACTGTGA	-0.0263
ATGAGGCA	0.364
CGTTTGAG	-0.0011
CACAGGAA	0.385
AAGGCTGC	-0.00639

Sequence	PBM E-score
AGGTTTGG	-0.141
CCCGAAGG	-0.0155
AGCTAACC	-0.152
AATGTAAA	0.374
CCCGTGTC	0.082
AAGTGCCA	0.0649
CGGAACAC	0.0144
GCTGTGTA	0.354
CGATACTC	-0.259
AGTTACGA	0.138
ACATGAAG	0.344
CCCTTCGA	0.0666
CATTTACA	0.363
ATAGGAAT	-0.00642
CCAGTGTA	0.0502
AGTGTAAA	0.28
ACCTTGTA	0.338
GACATGAC	0.175
AGGCTGTC	-0.15

From the supplement of paper PMC3334620
